# HCV inh = blocks hepatitis C virus | Huh7.5.1 HCVcc-Cre infection, luciferase reporter, 44 h | Potency, µM (highest dose often 41.8 µM), most hits filed as inhibitors | AID 651820 | hit rate 3.4% among 340,000; active means well fitted inhibition curve with a large enough effect; inconclusive means small, poorly fitted or top-dose-only effect, or another doubt; inactive means no such curve, though single readings can be large or run the other way
#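 Infectious HCV cell culture screen: compound-treated cells (1,000/well, pre-plated 4 h) are infected with HCVcc-Cre at roughly 0.5 moi and grown 44 h. Infection is quantified by luciferase signal after 15 min substrate incubation at room temperature.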
# FMDV antiviral = foot and mouth disease virus antiviral activity. FMDV antiviral cell-based qHTS. hit rate 1.2% among 410,000. Potency, µM (top dose mostly 57.9 µM), actives largely listed as inhibitors; calls by dose curve; tested in HEK293T cells; further: read-out not given here; nearly all actives have a fitted effect of over 45% in size
# HCMV antiviral = human cytomegalovirus inhibition; HFF cells, HCMV-luciferase reporter, 72 h; stronger effect = lower value; activity change, negative = inhibition, % at 57.5 µM; hit rate 4.5% among 410,000; in the data active means activity change below about -60%; inconclusive means no clear call, values can overlap the other calls; inactive means above about -39%
#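 Steps: HFFs plated, 16 h 37C; compounds added; HCMV-luciferase added to MOI 1 PFU/cell; 72 h 37C; OneGlo reagent, 5 min room temperature; luminescence read, normalized to controls.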
# LASV entry inh = Lassa virus entry inhibition; Lassa virus pseudotype entry inhibition, cell reporter; Potency, µM (top dose mostly 37.9 µM), actives largely listed as inhibitors; hit rate 1.2% among 300,000; AID 540256; calls by dose curve; tested in HEK293 cells; further: nearly all actives have a fitted effect of over 50% in size
# Marburg entry inh = inhibitors of Marburg virus binding or cell entry. hit rate 1.8% among 300,000. Potency, µM (titrated, usually from 37.8 µM), most hits filed as inhibitors. AID 540276. Marburg virus pseudotyped entry inhibition, cell reporter; calls by dose curve; tested in HEK293 cells
# Hits are given with their value; n = inactive; u = inconclusive; x = no result given; ! = not confirmed by another sample. Most compounds without a hit are left out; they make up all but 7.9% or so of the library.
SMILES,HCV inh,FMDV antiviral,HCMV antiviral,LASV entry inh,Marburg entry inh
COc1ccc(-c2nc(-c3ccccc3)oc2NC(C)c2ccccc2)cc1 (configuration not stated),x,x,x,u,n
Nc1nonc1C(=O)N/N=C/c1ccc(-c2ccc(Cl)c(C(=O)O)c2)o1,n,n,-73,n,u
CCOc1ccccc1N(CC(=O)Nc1ccccc1)S(=O)(=O)c1ccccc1,n,n,-98,x,x
Cc1noc(C)c1C(=O)NCc1ccccc1Br,n,n,n,n,n
O=C(Nc1ccccc1)N1CCC2(CC1)CCN(C(=O)c1ccco1)CC2,x,n,x,x,x
COc1ccc(-c2[nH]c(-c3ccc(Cl)cc3)nc2SCC(=O)Nc2nccs2)cc1,u,n,-79,n,n
CSc1ccc(C(=O)C2CCCN(Cc3cc4ccccc4[nH]3)C2)cc1 (configuration not stated),u,u,n,u,3.55µM
Cc1ccc(C(=O)O)cc1NC1(c2ccccc2)C(=O)c2ccccc2C1=O,x,n,n,n,x
O=c1oc2ccc(F)cc2cc1-c1nc(-c2cccs2)no1,x,n,n,u,x
COc1ncc2ncc(=O)n(C3CC3)c2n1,x,n,x,x,x
COCc1c(C(=O)N2CCC(c3ccccc3)CC2)cnn1-c1nccc(-c2cc(C)sc2C)n1,x,n,x,x,x
Cc1ccc(-c2cc(-c3coc4ccc(Cl)cc4c3=O)c3c(n2)-c2ccccc2OC3)cc1,x,n,n,u,n
Cc1ccc(Cn2cc(S(=O)(=O)c3cccc(C)c3)c(=O)c3cc(F)c(N4CCOCC4)cc32)cc1,x,n,n,n,x
O=C(/C=C/c1ccc([N+](=O)[O-])s1)N1CCCC1,u,n,n,x,x
CC(C)c1ccccc1NC(=O)C1CC(=O)N(C2CCCC2)C1 (configuration not stated),n,n,x,n,n
Cc1ccc(N2C(=O)NC(=O)/C(=C\C=C\c3ccco3)C2=O)cc1,u,20µM,-99.7,x,x
CCc1ccc(CN(C)C(=O)c2cc(COc3c(F)cccc3F)on2)cc1,n,n,n,n,n
Cc1cc(O)c(C=O)c(O)c1C(=O)O,x,n,x,x,x
NC1=NS(=O)(=O)NC1c1ccc(F)cc1 (configuration not stated),n,n,n,n,n
CN(C)CCNC(=O)/C(=C/c1ccc(-c2ccc(Cl)cc2)o1)NC(=O)c1ccccc1,10µM,u,n,u,12µM
Cc1ccc(CNC(=O)c2nnn(CC(=O)Nc3cc(C)cc(C)c3)c2N)cc1,n,n,u,x,x
N=C1C(=O)OCC1c1ccccc1NC(=O)CN1CCOCC1 (configuration not stated),n,n,n,n,u
COc1ccc(CCN(C)C(=O)CSc2ncnc3sccc23)cc1OC,n,u,n,n,n
Cc1cc(Cl)ccc1OCC(=O)NC(=S)Nc1ccccc1N1CCOCC1,n,n,n,u,n
COc1ccc(OCC(=O)N(Cc2cccc(OC)c2)C2CCS(=O)(=O)C2)cc1 (configuration not stated),x,n,n,n,n
SMILES,HCV inh,FMDV antiviral,HCMV antiviral,LASV entry inh,Marburg entry inh
COc1ccc(-c2nc(CN3CCCCC3c3nccn3C)c(C)o2)c(C)c1C (configuration not stated),u,n,n,n,u
CCCC(O)(c1ccc(CC)cc1)C(CN1CCOCC1)c1ccccc1 (configuration not stated),n,u,-69,u,u
O=S1(=O)CCC(NC(=S)NC2CCS(=O)(=O)C2)C1 (configuration not stated),n,n,n,u,u
O=C(Nc1ccc([N+](=O)[O-])cc1Cl)c1cc(Cl)ccc1O,1.26µM,6.31µM!,-97.9,1.3µM,1.12µM
COc1cccc(CN2CCC(C(=O)N3CCN(Cc4ccc5c(c4)OCO5)CC3)CC2)c1OC,u,n,n,n,u
Cc1ccc(C2=NC(C)(C)N=C2SCC(=O)Nc2ccc(Cl)cc2)cc1,u,32µM,n,n,u
COc1ccc(S(=O)(=O)Nc2cccc(-c3ccc(N4CCCCC4)nn3)c2)cc1F,x,n,n,n,x
CSc1ccc(C(=O)C2CCCN(C(=O)CCc3cnn(C)c3)C2)cc1 (configuration not stated),x,n,n,n,n
CN(CCc1ccccc1)C(=O)c1cccc(NC(=O)Cc2cccc(NC(=O)C3CCCN(S(=O)(=O)c4cccc([N+](=O)[O-])c4)C3)c2)c1 (configuration not stated),10µM,u,n,x,x
CCOc1ccccc1NC(=O)CSc1nc(=O)n(CCN2CCOCC2)c2c1CCCC2,n,n,-81,n,n
COc1ccc(N/C=C/c2nc(SC)nnc2C)cc1,n,n,-86.2,n,u
N#CC(=Cc1ccc(-c2ccccc2)cc1)C(=O)c1ccccc1,x,n,n,x,x
Cc1ccc(-n2ncc(C(=O)Nc3c(Cl)cccc3Cl)c2C2CCNCC2)cc1,x,n,u,n,x
Cc1ccc(C(=O)c2oc3ccccc3c2NC(=O)c2cc(-c3cc(C)ccc3O)n[nH]2)cc1,n,n,-62.7,x,x
CC(C)[C@@H](OCc1ccccc1)[C@H](C)/C=N/OC[C@@H](O)[C@H]1O[C@@H]2OC(C)(C)O[C@@H]2[C@H]1O,x,x,x,x,n
CSCCOC(=O)C1=C(C)NC(=O)NC1c1ccc2c(c1)OCO2 (configuration not stated),n,n,n,x,x
COc1ccc(-[n+]2c(C)cc(/C=C3\Sc4ccccc4N3C)cc2C)cc1,1.1µM,u,-99,x,x
N=c1c2c(n(Cc3ccc([N+](=O)[O-])cc3)c3c1CCC3)CCCC2,n,n,-85.5,n,u
CN(C)S(=O)(=O)c1ccc(Cl)c(C(=O)Nc2cccc3ncccc23)c1,n,n,n,n,n
Cc1nc2cnc(N(C)C)nc2n(-c2ccccc2)c1=O,x,n,x,x,x
CC1CCc2nc(NC(=O)c3ccco3)sc2C1 (configuration not stated),u,n,-78,0.28µM,1.3µM
O=C(Nc1ccc(C(=O)N2CCN(c3ccccc3F)CC2)cc1)C1=CSCCO1,n,n,-61,x,x
Cc1ccc(S(=O)(=O)N2CCN(c3nc(C(C)C)c4c(c3C#N)CC(C)(C)OC4)CC2)cc1,7.1µM,n,u,n,u
COc1ccc(CCN(C)Cc2ccc(OCc3ccccc3)c(OC)c2)cc1OC,n,n,n,n,u
CCCC[C@H]1COCCS(=O)(=O)N1Cc1ccccc1F,n,n,-99.1,x,x
SMILES,HCV inh,FMDV antiviral,HCMV antiviral,LASV entry inh,Marburg entry inh
COc1ccc(-c2ccc(/C=C(\NC(=O)c3ccccc3)C(=O)N3CCOCC3)o2)cc1,n,n,-63,n,u
O=[N+]([O-])c1cc2c(cc1/C=N/n1c(-c3ccccc3)n[nH]c1=S)OCO2,n,n,-100,n,n
Cc1cc2c(C)nc3ccccc3c2o1,11µM,n,n,n,n
CC(=O)c1ccc(N2CCN(C(=O)c3cccc(Oc4ccccc4)c3)CC2)cc1,n,n,n,3.16µM,u
N#C/C(=C\c1ccncc1)c1ccccn1,u,n,-78.2,n,u
O=C(NCC(c1ccccc1)c1ccccc1)c1nn(-c2ccccc2F)nc1CO,x,10µM,n,u,n
N#CCc1ccc(NC(=O)c2ccc(S(=O)(=O)N3CCCC3)cc2)cc1,14µM,n,n,n,n
CCOC(=O)C1(CCc2ccccc2)CCN(Cc2cccc3c2OCO3)CC1,10µM,u,u,u,13µM
CC(/C=N/n1c(-c2cccnc2)n[nH]c1=S)=C\c1ccccc1,n,n,-76.7,n,n
COc1ccc(Cn2c(C(=O)O)c(CNCCc3ccccc3Cl)c3ccc(C)cc32)cc1,x,n,-104.7,n,x
CC1(C)OC(=O)C(=NNc2ccc(C(=O)O)cc2)C(=O)O1,n,n,-90,n,n
Cc1ccccc1-n1nc(CO)c(C(=O)NCc2cccs2)n1,x,n,n,u,u

# Source: PubChem BioAssay
